Experimental data reported in PubChem BioAssay (NCI).
“And” between values parts separate entries of the source, which are not always exact repeats. Equal values may be shown once. About 83,000 compounds went through this panel and 20% of them were active in at least one assay; those are over-represented in the sample as a whole.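 Percent growth is the endpoint: 0 to 100 indicates growth inhibition (40 means 60% inhibition), 0 means no net growth, and negative values indicate cell death.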 The source made the active and inactive calls. Rule for the calls: active = growth percent below 10; inactive = the rest.

system: HL-60(TB) leukemia; experiment: NCI-60 one-dose screen, 48 h (100 = growth as untreated, 0 = no growth, -100 = all killed); settings: 10 µM unless noted

Which growth does the source give for CC(C)OC(=O)c1ccc2[nH]c(O)c(C(=Nc3ccc(N(C)C(=O)CN4CCN(C)CC4)cc3)c3ccccc3)c2c1 here?
Its growth is -50.2% (active).

Which growth does the source give for CC(C)N1CN2C(=S)NC3C2N(C1)C(=S)N3C (stereo not given) here?
The growth was 100% (inactive).

Which growth does the source give for NC(Cc1ccc(O)cc1)C(=O)N/N=C/c1ccccc1O (stereo not given) here?
The growth was 93.7% (inactive).

With Cc1cc(C)n(Cc2cc(C(C)(C)C)cc(C(C)(C)C)c2)c(=O)c1C#N as the molecule, how does the growth read?
Its growth is 100% (inactive).

For Cc1cc2nc3ccc(=[N+](C)C)cc-3sc2cc1N, which growth is on record?
The growth was -50.3% (active) and -34.8% (active).

CCCC1(CN2c3ccccc3Sc3ccc(Cl)cc32)CCN(CC)C1 (stereo not given) was tested. Which growth did it give?
Its growth is 31.8% (inactive).

With O=C(Nc1nc2cc(C(=O)N3CCN(C(c4ccccc4)c4ccccc4)CC3)ccc2o1)c1ccc(NC2CCCCC2)c([N+](=O)[O-])c1 as the molecule, how does the growth read?
The growth was 82% (inactive).

Which growth does the source give for COc1cc(C2CC(c3cc(OC)c(OCCCOc4ccc(-n5c(/C=C/c6ccccc6)nc6ccccc6c5=O)cc4)c(OC)c3)=NO2)cc(OC)c1OC (stereo not given) here?
Its growth is 119% (inactive).

With O=C(NNc1ccc(-c2ccccc2)nn1)c1ccccc1 as the molecule, how does the growth read?
Its growth is 98.8% (inactive).

For O=[P@@]1(c2ccccc2)O[C@H](COCc2ccccc2)[C@@H](OCc2ccccc2)[C@H](OCc2ccccc2)[C@H]1NCc1ccccc1, which growth is on record?
Its growth is -25.1% (active).

Which growth does the source give for COc1ccc(/C=C/C(=O)Nc2ncnc3nc[nH]c23)cc1 here?
The growth was 78.8% (inactive).

How did the growth turn out when CCN(CC)c1ccc2[nH]c3c(C(N)=O)cc(=O)c(=O)c=3oc2c1 was run?
The growth was -25.1% (active).

Which growth does the source give for COc1cccc(C2=NN(C(C)=O)C(c3cc(OC)c(OC)c(OC)c3)C2)c1 (stereo not given) here?
The growth was -17.8% (active).

Which growth does the source give for COc1cc(/C=C/C(=O)c2ccc(O)c(CN3CCN(c4cc5c(cc4F)c(=O)c(C(=O)O)cn5C4CC4)CC3)c2)cc(OC)c1OC here?
Its growth is 7.35% (active).

COc1ccc(-c2cc(-c3cc(OC)ccc3OC)nc(SCC(=O)c3ccccc3)c2C#N)cc1 was tested. Which growth did it give?
The growth was 98.4% (inactive).

With O=C1Nc2ccccc2/C1=C/c1cccn1CCCCn1c2ccccc2c(=O)c2ccccc21 as the molecule, how does the growth read?
The growth was 60.2% (inactive).

For COc1c(B(O)O)cccc1-c1nc2ccc3n[nH]c(F)c3c2c2c1CCCC2, which growth is on record?
The growth was 20% (inactive).

How did the growth turn out when COc1ccc(-c2nn(-c3ccc(Cl)cc3)cc2-c2nc3ccccc3[nH]2)cc1 was run?
Its growth is 114% (inactive).

With Cc1ccc(NC(=O)Nc2ccc(Nc3ncnc4sc5c(c34)CCOC5)cc2)cc1Cl as the molecule, how does the growth read?
Its growth is 108% (inactive).

With CC(C)(C)[Si](C)(C)OC1[C@@H](O[Si](C)(C)C(C)(C)C)[C@@H](CNC(=O)NC(=O)C(F)(F)F)O[C@H]1n1cnc2c(NC(=O)Nc3ccccc3)ncnc21 (stereo not given in full) as the molecule, how does the growth read?
Its growth is -52.6% (active).

With CCOC(=O)c1ccc(NC(=O)c2nc(-c3cc(OC)c(OC)c(OC)c3)n(-c3ccc(Cl)cc3)n2)cc1 as the molecule, how does the growth read?
The growth was 77.3% (inactive).

How did the growth turn out when COc1cc(-c2nc(-c3ccc(-c4nc5ccc(F)cc5[nH]4)cc3)no2)cc(OC)c1OC was run?
The growth was 13.4% (inactive).

How did the growth turn out when CCn1cc(C(=O)N/N=C/c2cccs2)c(=O)c2cc(F)c(N3CCNC(C)C3)c(F)c21 (stereo not given) was run?
Its growth is 105% (inactive).

How did the growth turn out when Cc1c(C(=O)NCCCc2ccccc2)sc2ncc(-c3ccc(Br)cc3)n12 was run?
The growth was 90.1% (inactive).

With COc1ccc(OC)c(/C=N/Nc2ncnc3c2c(C)nn3C)c1 as the molecule, how does the growth read?
The growth was 88.9% (inactive).

With Cc1cc(O)c2c(c1O)C(=O)C13C(=C2O)C(=O)C2C(O)C1C1C(O)C3C(=O)C3=C(O)c4c(O)cc(C)c(O)c4C(=O)C321 (stereo not given) as the molecule, how does the growth read?
Its growth is -19.7% (active).

Which growth does the source give for COc1cc(C2=NN(C=O)C(c3cccc(Nc4ccnc5cc(C(F)(F)F)ccc45)c3)C2)cc(OC)c1OC (stereo not given) here?
Its growth is 8.02% (active).

CCCCc1ccc(Nc2ccc(Nc3ccc(CCCC)cc3S(=O)(=O)O)c3c2C(=O)c2ccccc2C3=O)c(S(=O)(=O)O)c1 was tested. Which growth did it give?
Its growth is 96% (inactive).

CNC(=O)c1cc(Oc2ccc(NC(=O)Nc3ccc(Cl)c(C(F)(F)F)c3)cc2)ccn1 was tested. Which growth did it give?
The growth was -35.3% (active) and 23.3% (inactive).

With COc1ccccc1-c1c(-c2ccc(Cl)cc2)c2cc3c(cc2[nH]c1=O)OCCO3 as the molecule, how does the growth read?
Its growth is 18.3% (inactive).

With COc1ccc2[nH]cc(-c3nc(-c4c[nH]c5ccncc45)cs3)c2c1 as the molecule, how does the growth read?
Its growth is 3.64% (active).

With COc1cccc(CC(C)=C(c2ccc(OCCN(C)C)cc2)c2ccc(OCCN(C)C)cc2)c1 as the molecule, how does the growth read?
The growth was -62.5% (active).

With Cc1ccc(S(=O)(=O)Oc2ccc(Br)cc2Br)cc1 as the molecule, how does the growth read?
The growth was 41.5% (inactive).

CCOc1ccccc1/C=N\N=C(\N)N/N=C/c1ccccc1OCC was tested. Which growth did it give?
Its growth is -7.32% (active).

Cc1c(C(=O)OC(=NC2CCCCC2)NC2CCCCC2)sc2c1c(=O)nc1c(C#N)n[nH]n12 was tested. Which growth did it give?
Its growth is 124% (inactive).

Cn1c(=O)[nH]c(=O)c2nc(CCC(=O)NCCC(=O)O)c(=O)[nH]c21 was tested. Which growth did it give?
The growth was 101% (inactive).

Which growth does the source give for CCN(CC)CCCC(C)N(Cc1ccccc1)CC(O)c1ccc(Cl)cc1 (stereo not given) here?
Its growth is 101% (inactive) and 106% (inactive).

For CCN(CC)S(=O)(=O)c1ccc(OC)c(NC(=O)c2[nH]c(C)c3c2CCCCC3=O)c1, which growth is on record?
Its growth is 4.18% (active).

For CN(C)CCn1cc(-c2ccc3c(Nc4ccc(CC(=O)Nc5cccc(F)c5)cc4)ncnc3c2)cn1, which growth is on record?
Its growth is -55.3% [30 µM] (active).

Which growth does the source give for COc1ccc2nc(NC(=O)CSc3nnc4n3S(=O)(=O)c3ccccc3N4c3ccccc3)sc2c1 here?
The growth was -83.2% (active).
